Test [1] has as its target Cell division control protein 42 homolog (Homo sapiens) (UniProt P60953). The test is described as follows: activated mutant Cdc42 GTP-binding inhibitors, dose response, biochemical, multiplex bead flow cytometry, Bodipy-FL-GTP (AID 1333;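 active means fitted half-maximal concentration within the tested dose range, moderate curve steepness, a statistically real signal drop, and little compound fluorescence or tag-binding interference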).
Test [2] shares this target. The test is described as follows: wildtype Cdc42 GTP-binding inhibitors, dose response, biochemical, multiplex bead flow cytometry, Bodipy-FL-GTP (AID 1334;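 active means fitted half-maximal concentration within the tested range, moderate curve steepness, significant signal drop, and little compound fluorescence or bead-linkage interference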). As to conditions: bead-based flow cytometry, Bodipy-FL-GTP binding to GST-Cdc42; at 100 µM (top of the series) unless noted. A general note: A flow cytometer gives signals particle by particle.
Test [3] addresses GTPase HRas (Homo sapiens) (UniProt P01112). The test is described as follows: inhibitors of GTP binding to wildtype Ras, dose response, biochemical, multiplex bead flow cytometry (AID 1335;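 active means fitted half-maximal concentration within 10 nM to 100 µM, steepness 0.5 to 2, significant signal drop, low assay interference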). As to conditions: bead-based flow cytometry, Bodipy-GTP binding to GST-Ras; at 100 µM (top of the series) unless noted.
The test system of test [4] is Ras-related protein Rab-7a (dog), GTP binding. The test can be described thus: Rab7 GTP binding inhibitors, potency, dose response, biochemical, wildtype, multiplex bead flow cytometry (AID 1336; call rule not given here).
For test [5], the target named is Ras-related C3 botulinum toxin substrate 1 (Homo sapiens) (UniProt P63000). The test is described as follows: wildtype Rac1 GTP binding inhibitors, dose response, biochemical, multiplex bead flow cytometry (AID 1340). As to conditions: GST-Rac1 beads, Bodipy-FL-GTP binding; at 100 µM (top of the series) unless noted.
Test [6] has as its target GTPase HRas (Homo sapiens) (UniProt P01112). The test is described as follows: activated Ras mutant GTP binding inhibitors, dose response, biochemical, multiplex bead flow cytometry (AID 1341;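 active means dose-response curve with midpoint inside the tested range, moderate steepness, significant amplitude and little compound fluorescence or bead-attachment interference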;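 further: GST-tagged constitutively activated Ras mutant immobilized on beads and multiplexed with other GTPases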).

For part of these data: Results with a measured potency or affinity are listed apart. Active and inactive are the calls of the source.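 How the source made its calls, unless noted: active means dose curve with midpoint inside tested range, moderate steepness, plateau gap beyond fit error, low compound glow and bead-link interference; inactive means the rest.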

Chain of Cell division control protein 42 homolog (Homo sapiens) (P60953 whole entry, looked up): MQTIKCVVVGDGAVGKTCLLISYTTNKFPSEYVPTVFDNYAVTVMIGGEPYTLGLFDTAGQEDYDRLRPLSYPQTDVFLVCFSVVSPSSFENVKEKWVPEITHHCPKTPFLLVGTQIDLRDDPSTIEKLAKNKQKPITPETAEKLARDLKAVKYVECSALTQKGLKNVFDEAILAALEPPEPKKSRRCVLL
Chain of GTPase HRas (Homo sapiens) (P01112 whole entry, looked up): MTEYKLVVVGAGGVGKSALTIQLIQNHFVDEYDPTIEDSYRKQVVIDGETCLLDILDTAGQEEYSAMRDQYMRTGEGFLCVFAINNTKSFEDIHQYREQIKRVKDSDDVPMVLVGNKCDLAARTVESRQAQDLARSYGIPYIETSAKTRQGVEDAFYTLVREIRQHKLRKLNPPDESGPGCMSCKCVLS

Turning to `CCOC(=O)Cc1csc(NC(=O)CSc2nc(-c3ccccc3)c(C#N)c(=O)[nH]2)n1`, the compound was called inactive in test [1], in test [4] and in test [6]. The fluorescence, percent of control (lower = inhibition) in test [2] is 29.4%. The GTP binding, percent of control in test [3] was 76.1%. The compound also came in with a GTP binding signal, raw median fluorescence (lower = inhibition) (MCF (arbitrary fluorescence units)) in test [5] of 218.

Turning to `Cc1ccc(Nc2c(F)c(F)c(F)c(F)c2C(=O)O)cc1`, the outcome in test [1], in test [4] and in test [6] was inactive. Moreover, the fluorescence, percent of control (lower = inhibition) in test [2] worked out at 84.8%. The compound further gave a GTP binding, percent of control in test [3] of 106%. Besides, the GTP binding signal, raw median fluorescence (lower = inhibition) (MCF (arbitrary fluorescence units)) in test [5] worked out at 74.

`Cn1cc([C@@H]2C[C@H]3CN(Cc4cccc(Cl)c4)C(=O)[C@]34CCCN24)c2ccccc21`: the result in test [1], in test [4] and in test [6] was inactive. Further, in test [2], the fluorescence, percent of control (lower = inhibition) came to 61.3%. This compound also gave a GTP binding, percent of control in test [3] of 111%. Besides, the GTP binding signal, raw median fluorescence (lower = inhibition) (MCF (arbitrary fluorescence units)) in test [5] came out at 276.

Consider `Cc1cc(C(=O)NC(=S)Nc2cccc(C(=O)O)c2C)ccc1[N+](=O)[O-]`, for which the result in test [1], in test [4] and in test [6] was inactive. In addition, the fluorescence, percent of control (lower = inhibition) in test [2] came to 37.3%. This compound had a GTP binding, percent of control in test [3] of 85.8%. The compound further came in with a GTP binding signal, raw median fluorescence (lower = inhibition) (MCF (arbitrary fluorescence units)) in test [5] of 272.

Regarding `Cc1cc(-c2n[nH]c(=S)n2/N=C/C(Cl)=C/c2ccccc2)n[nH]1`, the result in test [1], in test [4] and in test [6] was inactive. The fluorescence, percent of control (lower = inhibition) in test [2] amounted to 33.9%. In addition, in test [3], the GTP binding, percent of control was 78.7%. For the same compound, the GTP binding signal, raw median fluorescence (lower = inhibition) (MCF (arbitrary fluorescence units)) in test [5] is 229.

Turning to `O=C(C1CCCO1)N1CCN(C(=S)Nc2ccccc2C(F)(F)F)CC1` (stereo not given), the call in test [1], in test [4] and in test [6] was inactive. Also, the fluorescence, percent of control (lower = inhibition) in test [2] is 53.3%. The compound also showed a GTP binding, percent of control in test [3] of 64.3%. The GTP binding signal, raw median fluorescence (lower = inhibition) (MCF (arbitrary fluorescence units)) in test [5] turned out to be 208.

Consider `CCOC(=O)Cn1nnnc1C(CC)N(Cc1ccccc1)Cc1cc2cc(C)ccc2[nH]c1=O` (stereo not given), for which the result in test [1], in test [4] and in test [6] was inactive. Besides, in test [2], the fluorescence, percent of control (lower = inhibition) came to 83.7%. In test [3], this compound registered a GTP binding, percent of control of 155%. This compound also showed a GTP binding signal, raw median fluorescence (lower = inhibition) (MCF (arbitrary fluorescence units)) in test [5] of 182.

For `Cc1n[nH]c(=S)c2nn(-c3ccccc3F)c(C)c12`, the result in test [1], in test [4] and in test [6] was inactive. Also, in test [2], the fluorescence, percent of control (lower = inhibition) was 48.5%. The GTP binding, percent of control in test [3] is 62.5%. The same compound gave a GTP binding signal, raw median fluorescence (lower = inhibition) (MCF (arbitrary fluorescence units)) in test [5] of 179.

For `COc1ccc(OCc2c(C)cccc2C)c(C(=O)O)c1`, the compound was classed as inactive in test [1], in test [4] and in test [6]. In test [2], this compound yielded a fluorescence, percent of control (lower = inhibition) of 58.3%. Moreover, the GTP binding, percent of control in test [3] is 203%. The GTP binding signal, raw median fluorescence (lower = inhibition) (MCF (arbitrary fluorescence units)) in test [5] turned out to be 55.

`O=C(Nc1ccc2nc(-c3cccs3)[nH]c2c1)c1cccs1`: the outcome in test [1], in test [4] and in test [6] was inactive. For the same compound, the fluorescence, percent of control (lower = inhibition) in test [2] is 30.4%. Also, the GTP binding, percent of control in test [3] amounted to 68.4%. The compound also returned a GTP binding signal, raw median fluorescence (lower = inhibition) (MCF (arbitrary fluorescence units)) in test [5] of 184.

With `O=C(O)c1cccnc1SCc1cccc(F)c1`, the compound was called inactive in test [1], in test [4] and in test [6]. In addition, in test [2], the fluorescence, percent of control (lower = inhibition) was determined as 78.4%. The GTP binding, percent of control in test [3] came out at 92.9%. The same compound showed a GTP binding signal, raw median fluorescence (lower = inhibition) (MCF (arbitrary fluorescence units)) in test [5] of 52.6.

For `CCOc1ccc(-n2nc3c(=O)[nH]nc(C)c3c2C)cc1`, the call in test [1], in test [4] and in test [6] was inactive. In addition, the fluorescence, percent of control (lower = inhibition) in test [2] is 46.5%. In test [3], the GTP binding, percent of control turned out to be 60.9%. The same compound displayed a GTP binding signal, raw median fluorescence (lower = inhibition) (MCF (arbitrary fluorescence units)) in test [5] of 189.

For `COc1ccc(OC)c(CNCc2sc(C(=O)O)cc2C)c1`, the compound was classed as inactive in test [1], in test [4] and in test [6]. Besides, in test [2], the fluorescence, percent of control (lower = inhibition) came out at 59.9%. For the same compound, the GTP binding, percent of control in test [3] amounted to 81.9%. Besides, the GTP binding signal, raw median fluorescence (lower = inhibition) (MCF (arbitrary fluorescence units)) in test [5] was 32.8.

On to `CCc1ccccc1NCc1sc(C(=O)O)cc1C`, for which the outcome in test [1], in test [4] and in test [6] was inactive. The compound also displayed a fluorescence, percent of control (lower = inhibition) in test [2] of 61.1%. In addition, the GTP binding, percent of control in test [3] came to 87.1%. Also, in test [5], the GTP binding signal, raw median fluorescence (lower = inhibition) (MCF (arbitrary fluorescence units)) is 31.9.

`CCCOC(=O)NC1CCS(=O)(=O)C1` (stereo not given): the outcome in test [1], in test [4] and in test [6] was inactive. This compound also returned a fluorescence, percent of control (lower = inhibition) in test [2] of 99.8%. This compound also came in with a GTP binding, percent of control in test [3] of 159%. In test [5], the GTP binding signal, raw median fluorescence (lower = inhibition) (MCF (arbitrary fluorescence units)) was found to be 198.

The values above are taken from PubChem BioAssay.
